Inconclusive results are not listed. Unmarked numbers belong to inactive results. Active and inactive are the calls of the source. Calls follow the shape of the dose curve; as a rule, active = well fitted cell-killing curve with a large enough effect in the repeat runs; inconclusive = weak or mixed curves, or effect the other way; inactive = flat fitted curve, though single readings scatter.
Test: cAMP Responsive Elements (CRE) small molecule agonists, cell-based qHTS assay: qHTS cell viability counter screen (AID 2060914);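 also: viability read after 3 h of compound exposure; nearly all actives have a fitted effect of over 50% in size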
Conditions: CRE-bla HEK293T viability, CellTiter-Glo luminescence, 5 h; series mostly up to 92.4 µM; activity change, negative = cytotoxicity: at the top concentration
Source text: National Center for Advancing Translational Sciences [NCATS]
Division of Preclinical Innovation [DPI]
U.S. Environmental Protection Agency [EPA]
National Institutes of Environmental Health Sciences [NIEHS]
National Toxicology Program [NTP]
U.S. Food and Drug Administration [FDA]
CREB (cyclic-AMP Responsive Element Binding Protein) is a cellular transcription factor. It binds to certain DNA sequences called cAMP Responsive Elements (CRE) and regulates the transcription of the genes. […] This cell line can be used to find agonists/antagonists of the cyclic AMP signaling pathway. The activation of the report gene under culture conditions can be detected by fluorescence intensity. This cell line has been used to screen the Tox21 10K compound library to identify agonists that induce oxidative stress. The cytotoxicity of the Tox21 compound library against the CRE-bla cell line was tested in parallel by measuring the cell viability using CellTiter-Glo assay (Promega, Madison, WI) in the same wells.
Tox21 Assay Protocol Summary:
CRE-bla Hek 293T cells were suspended in assay medium (DMEM containing 10% dialyzed FBS, 0.1 mM NEAA, 1 mM sodium pyruvate and 25 mM HEPES) and dispensed at 2,000 cells/5 uL /well into 1536-well black wall/clear bottom plates using a Multidrop Combi (ThermoFisher Scientific, Waltham, MA) dispenser. After the assay plates were incubated at 37 C/5% CO2 for 18 hrs, 23 nL of compounds dissolved in DMSO, positive controls or DMSO only was transferred to the assay plate by a pintool workstation (Kalypsys, San Diego, CA). After the plates were incubated at 37 C/5% CO2 for 3 hrs, 1 uL of LiveBLAzer B/G FRET substrate (Invitrogen, Carlsbad, CA) was added to each well using Bioraptr Flying Reagent Dispenser (FRD, Aurora Discovery, San Diego, CA). The plates were incubated at room temperature for 2 h, then fluorescence intensities were measured using an Envision plate reader (PerkinElmer, Shelton, CT) at Excitation 405nm, Emission 460nm and 530nm. The % activity was determined from the ratio of 460nm/530nm. For cell viability readout that measures cytotoxicity, 4 uL /well of CellTiter-Glo reagent was added into the assay plates using Bioraptr FRD. After 30 min incubation at room temperature, the luminescence intensity in the assay plates was measured using a ViewLux (PerkinElmer, Shelton, CT) plate reader.
With `ClCCBr` the Potency was “inactive”. For `O=NN1CCCCC1`, the “activity change, negative = cytotoxicity” value was -13.5%. In the case of `CS(=O)(=O)NC(=O)c1cc(Oc2ccc(C(F)(F)F)cc2Cl)ccc1[N+](=O)[O-]`, the Potency is reported as “inactive”. In the case of `CC1NCCOC1c1ccccc1` (stereo not given), the “activity change, negative = cytotoxicity” value is reported as -6.71% [at 42.5 µM]. In the case of `C1CCNCC1`, the “activity change, negative = cytotoxicity” value is reported as -5.38%. In the case of `Nc1ccc(Cl)cc1`, the Potency is reported as “inactive”. In the case of `C=CC(C)=O`, the “activity change, negative = cytotoxicity” value is reported as 0.688%. In the case of `C[C@H](N)C(=O)c1ccccc1`, the “activity change, negative = cytotoxicity” value is reported as -4.85%. With `CC1C=[C-]C=C1.[C-]#[O+].[C-]#[O+].[C-]#[O+].[Mn]` the Potency was “inactive”. In the case of `O=S(=O)(O)F`, the “activity change, negative = cytotoxicity” value is reported as -7.85%. For `CCOP(O)OCC`, the “activity change, negative = cytotoxicity” value was -1.71%. With `Nc1ccc(Cc2ccc(N)c(Cl)c2)cc1Cl` the “activity change, negative = cytotoxicity” value was -1.37%. With `CC(C)(c1cc(Cl)c(O)c(Cl)c1)c1cc(Cl)c(O)c(Cl)c1` the Potency was “inactive”. In the case of `CCSCc1ccccc1OC(=O)NC`, the “activity change, negative = cytotoxicity” value is reported as 6.69%. In the case of `ClC1=C(Cl)[C@]2(Cl)[C@@H]3[C@@H](Cl)[C@H](Cl)C[C@@H]3[C@@]1(Cl)C2(Cl)Cl`, the “activity change, negative = cytotoxicity” value is reported as 0.697%. For `COC(=O)c1ccccc1S(=O)(=O)NC(=O)Nc1nc(C)nc(OC)n1`, the “activity change, negative = cytotoxicity” value was -13.1%. With `C=C(Cl)Cl` the “activity change, negative = cytotoxicity” value was -11.7%. With `CC(C)C(Br)C(=O)NC(N)=O` (stereo not given) the “activity change, negative = cytotoxicity” value was 4.19% [at 42.5 µM]. In the case of `C=CCc1ccccc1O`, the “activity change, negative = cytotoxicity” value is reported as 1.27%. For `CCCCON=O`, the “activity change, negative = cytotoxicity” value was -18.4%. In the case of `COC(C)(C)CCCC(C)C/C=C/C(C)=C/C(=O)OC(C)C` (stereo not given), the Potency is reported as “inactive”. With `CCCCCCCCSC(=O)Oc1cc(Cl)nnc1-c1ccccc1` the “activity change, negative = cytotoxicity” value was 5.48%. With `Fc1ccc(Oc2ccnc3cc(Cl)cc(Cl)c23)cc1` the “activity change, negative = cytotoxicity” value was 1.45%. For `ClC1=C(Cl)[C@]2(Cl)[C@H]3[C@H]([C@@H]4C=C[C@H]3C4)[C@@]1(Cl)C2(Cl)Cl`, the Potency was “inactive”. For `CC(C)COP(=O)(OCC(C)C)OCC(C)C`, the “activity change, negative = cytotoxicity” value was -3.66%. For `COC(=O)C(Br)CBr` (stereo not given), the “activity change, negative = cytotoxicity” value was 0.399%. With `CCCCCCCCP(=O)(O)O` the “activity change, negative = cytotoxicity” value was -7.81%. In the case of `CCn1cc[n+](C)c1C`, the Potency is reported as “inactive”. With `CC(C)OC(=O)C(O)(c1ccc(Cl)cc1)c1ccc(Cl)cc1` the “activity change, negative = cytotoxicity” value was -26.5%. With `c1cc2c(c(N3CCNCC3)c1)OCCO2` the “activity change, negative = cytotoxicity” value was 0.444% [at 42.5 µM]. In the case of `Nc1cc(Cl)ccc1O`, the “activity change, negative = cytotoxicity” value is reported as 2.01%. In the case of `Cc1ccc(S(=O)(=O)N[C@@H](CCCCN)C(=O)CCl)cc1`, the “activity change, negative = cytotoxicity” value is reported as 12.4% [at 42.5 µM]. For `O=C1C=CC(=O)C=C1`, the Potency was “inactive”. For `S=C=Nc1cccc2ccccc12`, the “activity change, negative = cytotoxicity” value was -6.59%. With `c1cc[c]([Sb]([c]2ccccc2)[c]2ccccc2)cc1` the “activity change, negative = cytotoxicity” value was -5.9%. With `Nc1ccc(N=Nc2ccccc2)cc1` the “activity change, negative = cytotoxicity” value was 10.9%. For `Nc1ccccc1`, the Potency was “inactive”. With `CCCCCCCCCCCCCCCCCC(=O)O` the Potency was “inactive”. In the case of `CC(C)(c1ccccc1)c1ccc(O)cc1`, the Potency is reported as “inactive”. In the case of `CCC(C(N)=O)N1CCCC1=O` (stereo not given), the “activity change, negative = cytotoxicity” value is reported as 5.55% [at 42.5 µM].
% is scaled to controls: 0 for no effect and ±100 for the full control effect.
